Assay outcomes from PubChem.
DT40 TDP1 CPT – qHTS for Inhibitors of human tyrosyl-DNA phosphodiesterase 1 (TDP1): qHTS in cells in presence of CPT; Potency, µM (highest dose often 46.2 µM), hits mostly inhibitors; 420,000 tested, 12% active; chicken DT40 Tdp1-/-;hTDP1 cells + 20 nM CPT, ATP luminescence, 48 h; also: nearly all actives have a fitted effect of over 55% in size
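Chicken DT40 Tdp1-/- cells stably complemented with human TDP1 were seeded at 400 cells/well in medium containing 20 nM camptothecin, exposed to pin-transferred compounds, and grown at 37 °C for at least 48 hr. Viability was read as ATP luminescence.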
IL1B secr inh – qHTS for Inhibitors of Inflammasome Signaling: IL-1-beta AlphaLISA Primary Screen; activity change, % at 57.5 µM; AID 743279, 2014; 360,000 tested, 4.7% active; THP-1 LPS/ATP IL-1B secretion, AlphaLISA, 16 h; hits give low values; in the data active = activity change below about -50%; inconclusive = mostly about -30% to -49%
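THP-1 cells pretreated 1 hr with compounds (up to 57.5 uM final), then stimulated with LPS (250 ng/mL final) plus ATP (1.25 mM final); secreted IL-1B measured by AlphaLISA after 16 hr, decreased signal indicating inhibition.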
HT1080-NT tox – qHTS for induction of synthetic lethality in tumor cells producing 2HG: qHTS for the HT-1080-NT fibrosarcoma cell line | Potency, µM (highest dose often 46.1 µM), hits mostly cytotoxic | 360,000 tested, 1.6% active | HT-1080-NT fibrosarcoma viability, CellTiter-Glo ATP luminescence, 48 h;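 also: NT is the 2HG producing partner of a matched IDH1 knockdown line; nearly all actives have a fitted effect of over 55% in size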
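750 cells/well, RPMI + 5% FBS; 2 h settle, compound pin-transfer, 48 h at 37 degrees C. CellTiter-Glo 10 min RT, luminescence. Normalized to DMSO and media-only wells.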
HT1080 IDH1KD tx – qHTS for induction of synthetic lethality in tumor cells producing 2HG: qHTS for the HT-1080-IDH1KD cell line; HT-1080 IDH1 knockdown viability, ATP luminescence, 48 h; Potency, µM (top dose mostly 46.1 µM), hits mostly cytotoxic; 360,000 tested, 2% active
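After a 2 h attachment period, IDH1KD HT-1080 cells took pin-transferred compound for 48 h at 37 °C; ATP-based luminescence after 10 min room-temperature reagent incubation reported viability.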
DT40 TDP1 no CPT – qHTS for Inhibitors of human tyrosyl-DNA phosphodiesterase 1 (TDP1): qHTS in cells in absence of CPT; DT40 Tdp1-/- hTDP1 cells, no CPT, ATP luminescence, 48 h; Potency, µM (series often up to 46.2 µM), hits mostly inhibitors; 420,000 tested, 15% active; also: nearly all actives have a fitted effect of over 55% in size
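Camptothecin absent (DMSO only). Human TDP1-complemented DT40 knockout cells, 400 cells/well, 37 °C for minimum 48 hr; ATP measured via CellTiter-Glo, 30 min dark incubation, luminescence.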
Of the large screens only hits and unclear results are named; the others gave an inactive call; ! = repeats disagree. Shown are actives, neighbours in structure and some others; about 19% of the full set was active somewhere. Unless noted, calls follow the shape of the dose curve; as a rule, active = well fitted curve in the direction sought with a large enough effect; inconclusive = small, poorly fitted or top-dose-only effect, or another doubt; inactive = no such curve, though single readings can be large; an effect the other way counts as inactive or inconclusive.

CC/C(=N\NC(=O)CSc1ncccn1)c1ccc2c(c1)OCCO2	none
O=C1CCCc2oc3ccc(NS(=O)(=O)c4cccc5cccnc45)cc3c21	DT40 TDP1 CPT inconclusive, DT40 TDP1 no CPT 23µM
CCCCN(Cc1cc2cc(C)ccc2[nH]c1=O)C(=O)c1ccccn1	DT40 TDP1 CPT inconclusive, DT40 TDP1 no CPT inconclusive
O=C(CCCSc1ccc(Cl)cc1)Nc1cc(S(=O)(=O)N2CCOCC2)ccc1O	DT40 TDP1 CPT 18µM, DT40 TDP1 no CPT 23µM
COc1cc(/C=N/N2CCCCC2)cc(OC)c1O	DT40 TDP1 CPT 18µM, DT40 TDP1 no CPT 18µM
COc1ccccc1C1C(C#N)=C(N)N(N(C)C)C2=C1C(=O)CC(C)(C)C2 (configuration not stated)	none
Cc1ccc(S(=O)(=O)NCC(=O)N(CC(=O)NCC2CCCO2)Cc2ccccc2Cl)cc1 (configuration not stated)	none
O=C(CC(c1ccccc1)c1ccco1)Nc1nccs1 (configuration not stated)	DT40 TDP1 CPT 25.9µM, DT40 TDP1 no CPT 14.6µM
Cc1cc(NC(=O)CN2C(=O)NC3(CCC(C)CC3)C2=O)no1 (configuration not stated)	none
CCOc1cccc(C(=O)NC(=S)Nc2ccc3c(c2)OCCO3)c1	IL1B secr inh -53.6, DT40 TDP1 no CPT inconclusive
CCC(CO)Oc1cc(NCc2ccccc2OC)c2ncn(C(C)C)c2c1 (configuration not stated)	DT40 TDP1 CPT inconclusive, DT40 TDP1 no CPT inconclusive
COc1cc(OC)cc(C(=O)Nc2nnc3n2CCS3)c1	DT40 TDP1 no CPT inconclusive (no result: IL1B secr inh, HT1080-NT tox, HT1080 IDH1KD tx)
CC(=O)Nc1cccc(-c2nnc(SCC(=O)c3cc([N+](=O)[O-])ccc3Br)o2)c1	DT40 TDP1 CPT 5.2µM, DT40 TDP1 no CPT 5.2µM (no result: IL1B secr inh, HT1080-NT tox, HT1080 IDH1KD tx)
CCc1ccc(NC(=O)CCC(=O)c2ccccc2)cc1	none
COc1ccc(NC(=O)/C(Cl)=C(/Cl)S(=O)Cc2ccc(Cl)cc2)cn1 (configuration not stated)	DT40 TDP1 CPT 0.13µM, IL1B secr inh -102, HT1080-NT tox 1.3µM, HT1080 IDH1KD tx 0.92µM, DT40 TDP1 no CPT 0.26µM
CCOC(=O)c1c(CN2CCN(C)CC2)n(-c2ccccc2)c2cc(Br)c(O)cc12	DT40 TDP1 CPT inconclusive, DT40 TDP1 no CPT 23µM
CCn1c(-c2ccc(C(C)(C)C)cc2)n[nH]c1=S	DT40 TDP1 CPT 14.6µM, DT40 TDP1 no CPT 8.2µM
Cn1c(=O)c(-c2cc(F)cc(F)c2)nc2cnc(Oc3ccccc3)nc21	DT40 TDP1 no CPT inconclusive (no result: IL1B secr inh, HT1080-NT tox, HT1080 IDH1KD tx)
COc1ccc(-n2c(C)nc(N)c2C(=O)c2ccccc2)cc1	none (no result: IL1B secr inh)
CCOCCCNC(=S)Nc1cc(OCC)c(NC(=O)c2ccco2)cc1OCC	none
CN1CCN(c2ccc(NC(=O)CSc3nnnn3-c3ccccc3Cl)cc2)CC1	DT40 TDP1 no CPT inconclusive
COc1ccc2c(=O)c3c(=O)n(CCc4ccccc4)c(C)nc3oc2c1	none (no result: IL1B secr inh)
Cc1ccc(S(=O)(=O)N2CCC(C(=O)OCC(=O)N3CCCC3=O)CC2)cc1C	none
Cc1ccc(C)c(CNC(=O)c2ccc3c(c2)nc2n3CCCCC2)c1	DT40 TDP1 CPT inconclusive, DT40 TDP1 no CPT 18.4µM (no result: IL1B secr inh, HT1080-NT tox, HT1080 IDH1KD tx)
CC(=O)c1cn(C2OC(CO)C3OC(C)(C)OC32)c(=O)n(C)c1=O (configuration not stated)	none (no result: IL1B secr inh)
O=C(NCCc1ccccc1)c1nn(-c2ccc(F)cc2)nc1CO	none (no result: IL1B secr inh, HT1080-NT tox, HT1080 IDH1KD tx)
NS(=O)(=O)c1ccc(NC(=O)COC(=O)c2ncc(Cl)c(Cl)c2Cl)cc1	IL1B secr inh -62.3
CN(CC(=O)NCCCN1CCOCC1)S(=O)(=O)c1ccc(Cl)cc1	none
Cc1ccc(C(=O)NCC(c2ccc(F)cc2)N2CCOCC2)cc1S(=O)(=O)N1CCOCC1 (configuration not stated)	none
COc1cc(NC(=O)c2ccco2)c(OC)cc1NC(=O)CSc1ncc(-c2ccc(F)cc2)[nH]1	DT40 TDP1 CPT inconclusive, DT40 TDP1 no CPT 26µM
Cc1cc(NC(=O)COC(=O)c2cnccn2)ccc1Br	none
COc1cc(NC(=O)COC(C)=O)c(C)cc1[N+](=O)[O-]	none
O=C(N/N=C/c1ccccn1)c1cc(-c2ccc(Br)cc2)nc2ccccc12	DT40 TDP1 CPT 2.59µM, IL1B secr inh -95.7, HT1080-NT tox inconclusive, HT1080 IDH1KD tx inconclusive, DT40 TDP1 no CPT 1.84µM
CCCC(=O)N(CCN(Cc1ccccc1)C(=O)CCC)Cc1ccccc1	DT40 TDP1 CPT inconclusive, DT40 TDP1 no CPT 23.1µM
COc1ccc(C)cc1NC(=O)c1ccc2c(=O)n3c(nc2c1)CCCCC3	DT40 TDP1 CPT 14.6µM, HT1080 IDH1KD tx inconclusive, DT40 TDP1 no CPT inconclusive
CC(=O)Nc1ccc(S(=O)(=O)N2CCN(c3cc(C(F)(F)F)ccn3)CC2)cc1	DT40 TDP1 CPT 18µM, DT40 TDP1 no CPT 16µM
CCCNC(=O)[C@H]1O[C@@H]1C(=O)N[C@H](C(=O)N1CCC[C@H]1C(=O)OC)[C@@H](C)CC	DT40 TDP1 CPT 1.92µM, DT40 TDP1 no CPT 2.42µM (no result: IL1B secr inh, HT1080-NT tox, HT1080 IDH1KD tx)
COc1cc(CNC(=O)c2ccc(NC(=O)N3CCCCc4ccccc43)cc2)cc(OC)c1OC	DT40 TDP1 CPT 18µM, DT40 TDP1 no CPT 10µM (no result: IL1B secr inh, HT1080-NT tox, HT1080 IDH1KD tx)
Cc1cc2ccccc2n1CCNC(=O)C(C)Oc1ccccc1 (configuration not stated)	DT40 TDP1 CPT 23.1µM
CCCCn1nnnc1SCC(=O)NCc1ccco1	none
COC(=O)c1ccc(S(=O)(=O)NCc2ccccn2)n1C	none
OC(c1ccccc1)c1nc(-c2cc(F)cc(F)c2)cs1 (configuration not stated)	DT40 TDP1 CPT inconclusive, HT1080-NT tox inconclusive, HT1080 IDH1KD tx inconclusive, DT40 TDP1 no CPT inconclusive
